CYP2C19 act: increases human CYP2C19 enzyme activity; AID 1025; 96,000 tested, under 10 active; P33261; recombinant CYP2C19, luciferin-H EGE luminescence; hits give high values; 0 = fully inhibited enzyme, 1 = untreated enzyme; activation factor at 5 µM;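 active = activation factor of at least 2 at 5 µM in the primary screen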;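 also: 0 = wells with 2.5 mM tranylcypromine and 1 = vehicle-only wells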
Target sequence (P33261 whole entry, looked up): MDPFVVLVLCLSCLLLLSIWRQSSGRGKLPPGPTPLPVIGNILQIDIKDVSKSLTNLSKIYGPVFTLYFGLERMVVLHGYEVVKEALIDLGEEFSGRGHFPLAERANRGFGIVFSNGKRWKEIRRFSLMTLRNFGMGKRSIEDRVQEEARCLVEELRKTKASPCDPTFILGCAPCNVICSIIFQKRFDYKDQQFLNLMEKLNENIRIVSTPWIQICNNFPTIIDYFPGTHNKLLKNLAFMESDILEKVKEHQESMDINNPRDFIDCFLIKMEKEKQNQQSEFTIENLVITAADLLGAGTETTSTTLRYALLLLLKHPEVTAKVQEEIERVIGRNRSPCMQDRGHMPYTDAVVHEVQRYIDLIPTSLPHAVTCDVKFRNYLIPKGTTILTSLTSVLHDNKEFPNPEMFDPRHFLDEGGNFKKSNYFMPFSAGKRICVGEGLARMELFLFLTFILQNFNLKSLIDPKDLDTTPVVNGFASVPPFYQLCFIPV
CYP2C9 inh: human CYP2C9 inhibition; P11712; CYP2C9 Supersomes, luciferin-H conversion, luminescence; inhibition, % at 5 µM; 20% of 96,000 active; AID 777;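 active = blocking of liver enzyme CYP2C9 beyond about 50% at 5 µM, limit read from the data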
CYP2C9 activ: CYP2C9 (human) activation | recombinant CYP2C9, luciferin-H conversion, luminescence; hits give high values; factor 1 = untreated enzyme, 0 = blocked | 1.4% of 96,000 active | P11712 | activation factor at 5 µM;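 active = activation factor of 2 or more for CYP2C9 at a 5 µM dose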;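 also: 0 = sulfaphenazole-blocked wells and 1 = vehicle-only wells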
EphB4 antag: antagonists of human EphB4-ephrin-B2 interaction. EphB4 LBD / TNYL-RAW-Alexa532 peptide, fluorescence polarization. inhibition, % at 7 µM. 0.15% of 97,000 active;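 active = inhibition above the screen-wide mean inhibition plus 3 SD, cut at about 15% in these data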;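 also: 0% = DMSO wells and 100% = excess unlabeled TNYL-RAW peptide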
CYP2C19 inhib: inhibitors of human CYP2C19; P33261; CYP2C19 Supersomes, luciferin-H EGE luminescence, 30 min; inhibition, % at 5 µM; 21% of 96,000 active; AID 778;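 active = CYP2C19 inhibition above a set limit at 5 µM in the primary screen, cut at about 50% in these data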;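 also: plate controls were negative control wells for no effect and 2.5 mM tranylcypromine positive control for full effect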
Starred values were filed as active, the others as inactive; . = no result shown. The list is not random: actives were taken first. Their share in the collection is about 27%.

SMILES	CYP2C19 act	CYP2C9 inh	CYP2C9 activ	EphB4 antag	CYP2C19 inhib
COC(=O)c1cc(Br)c(=O)n(-c2cccc(F)c2)c1	0.5	-0.4	1	0.4	52.0*
Cc1occc1-c1nnc(SCC(=O)N2CCN(c3ccc(F)cc3)CC2)n1C	1.1	-4.5	1	0.7	-14.8
c1ccc(CN2CCN(c3nc(-c4ccccc4)nc4ccccc34)CC2)cc1	0.9	29.4	0.7	-0.9	8.3
O=C(NC1(C(F)(F)F)NC(=O)N(Cc2cccnc2)C1=O)c1ccncc1 (stereo not given)	0.9	60.3*	0.4	-1.2	10.5
CNC(=O)CCn1nc(-c2ccccc2)c2ccccc2c1=O	0.8	11.9	0.9	5.3	20.7
CC(NC(=O)C1CCCN(S(=O)(=O)c2cnc[nH]2)C1)c1ccccc1 (stereo not given)	0.3	73.7*	0.3	-2.3	69.8*
CN(C)CCNc1oc(COc2ccc(Cl)cc2)nc1C#N	0.7	13.1	0.9	2.5	26.8
CC(Sc1nc(NCc2ccccc2)nc(N2CCOCC2)n1)C(=O)Nc1ccccc1 (stereo not given)	0.8	80.5*	0.2	-2.9	24.1
Cn1cc(CC(=O)N2CCN(c3ccccc3F)CC2)c2ccccc21	0	-64.6	1.6	-7.1	99.6*
CCOC(=O)c1sc2nc3n(c(=O)c2c1C)CCCCC3	0.3	57.3*	0.4	0.1	74.4*
CCOC(=O)C1=C(CS(=O)(=O)c2ccccc2)NC(=O)NC1c1ccccc1 (stereo not given)	0.8	4.8	1	4.0	24.0
O=C(N/N=C/C=C/c1ccccc1)c1cc2c(ccc3ccccc32)o1	1.1	-9.6	1.1	-7.4	-5.2
O=C(CN1C(=O)CCSc2ccccc21)Nc1ccc2c(c1)OCO2	0.1	70.4*	0.3	.	90.0*
COc1cccc(CN(C(=O)c2ccco2)C(C(=O)NC2CCCC2)c2cccnc2)c1 (stereo not given)	0.8	12.0	0.9	-1.0	22.6
O=C(O)CC(NC(=O)c1ccccc1NC(=O)c1ccccc1)C(=O)O (stereo not given)	1	-2.1	1	-2.0	1.9
O=C(CN1CCC(C(O)(c2ccccc2)c2ccccc2)CC1)Nc1ccccc1	0.9	78.2*	0.2	0.2	9.1
O=C(Cc1ccc(Cl)cc1)Nc1ccc(N2CCN(C(=O)c3ccco3)CC2)c(Cl)c1	0.1	96.8*	0	-8.1	92.2*
Cc1noc(C)c1CSc1nc2ccccc2c(=O)n1-c1ccc(F)cc1F	0.6	94.1*	0.1	-4.2	39.3
CCOC(=O)c1c(C)c(C(=O)Nc2ccc(N(C)C)cc2)c(C)n1CC	0.6	-33.4	1.3	-1.2	41.3
O=c1c2ccccc2nc(SCc2nnc(-c3ccccc3)o2)n1-c1ccccc1	0.6	95.4*	0	.	35.1
COc1cc(NS(=O)(=O)c2ccc(OC)c(C)c2C)c(OC)cc1Cl	0	99.2*	0	-2.9	99.1*
CCn1c(SCC(=O)NCc2ccc(F)cc2)nc2c(c1=O)SC(C)C2 (stereo not given)	0.9	62.6*	0.4	.	6.3
CCCn1c(NC(=O)c2cccc(C)c2C)nc2ccccc21	0.3	16.8	0.8	0.4	74.9*
C/C(=N\NC(=O)C1CCCN(S(=O)(=O)c2ccccc2)C1)c1cccnc1 (stereo not given)	0.6	10.4	0.9	-1.7	44.1
CCN1CCN(c2nc(SC)nc3sc4c(c23)CC(C)(C)OC4)CC1	0.6	56.6*	0.4	.	42.8
SMILES	CYP2C19 act	CYP2C9 inh	CYP2C9 activ	EphB4 antag	CYP2C19 inhib
CC(C)(C)C(=O)NC1CCN(S(=O)(=O)c2ccc(C(F)(F)F)cc2)CC1	0.2	-2.7	1	-3.3	76.0*
O=C(O)c1ccc2c(c1)C(=O)N(Cc1ccc3c(c1)OCO3)C2=O	1	1.0	1	0.7	4.2
Cc1cc(C)c(NN=c2c(=O)c3ccccc3c2=O)c(C)c1	1	17.7	0.8	9.6	4.0
O=C(Nc1ncccc1Cl)C1COc2ccccc2O1 (stereo not given)	0.5	-8.8	1.1	-1.2	46.5
CC1(C)CCN(Cc2ccccc2)C1CC#N (stereo not given)	0.4	-5.3	1.1	9.0	59.7*
O=C(Cn1cnc2ccccc2c1=O)Nc1ccc2c(c1)CCC2	0.7	40.0	0.6	-7.4	29.5
Cc1ccc(C)c(Cn2nnc3c(=O)[nH]c(C(=O)NCC4CCCO4)nc32)c1 (stereo not given)	.	.	.	1.2	.
Cc1ccc(C(=O)NNC(=S)Nc2cccc(Cl)c2Cl)cc1[N+](=O)[O-]	0.8	76.2*	0.2	11.8	24.6
CCn1c(NCc2ccccc2Cl)nc2ccccc21	.	.	.	-7.3	.
COC(=O)c1cn(NC(=O)c2ccncc2)c(=O)c2ccccc12	0.6	62.4*	0.4	.	37.4
CC(NC(=O)Nc1nnc(C(F)(F)F)s1)(C(F)(F)F)C(F)(F)F	0.9	65.6*	0.3	-3.3	5.9
CCOC(=O)C(Cc1ccccc1)NC(=O)Cn1nnc(-c2ccc(SC)cc2)n1 (stereo not given)	0.3	14.9	0.9	6.6	66.7*
COc1ccccc1-n1nc(C(=O)NCc2ccco2)c2ccccc2c1=O	0.9	2.8	1	.	7.0
CCOc1cc(CNCCO)c(Cl)cc1OCC(=O)NCCc1ccccc1	0.4	13.7	0.9	0.2	58.1*
C/C(=C1\SC(N2CCOCC2)=NC1=O)c1ccccc1	0.8	2.9	1	.	17.8
COCCn1c(SCc2nnc(-c3ccccc3)o2)nc2sc3c(c2c1=O)CCC3	0.5	87.1*	0.1	-0.4	48.1
Cn1c(N)c(C(=O)COC(=O)c2ccc(Br)o2)c(=O)n(C)c1=O	1	11.5	0.9	2.6	3.0
Cn1cc(C(CC(=O)O)C(=O)O)c2ccccc21 (stereo not given)	0.9	9.3	0.9	6.4	11.3
COc1ccc(C/C(N)=N/OC(=O)Cc2ccccc2)cc1OC	0.9	1.5	1	1.8	11.2
CC1=CC(C)(C)N2C(=O)C3(C(C#N)=C(N)Oc4cc(C)oc(=O)c43)c3cccc1c32 (stereo not given)	0.5	23.4	0.8	5.8	48.9
CCCc1cc2c(cc1NS(=O)(=O)c1ccc(CCNC(C)=O)cc1)OCO2	0.2	39.7	0.6	3.6	77.5*
O=C(Nc1ccc(NC(=O)c2ccco2)cc1)c1ccc2c(c1)OCO2	0.9	7.5	0.9	-1.7	5.5
CCOC(CNC(=O)c1cc(C)nn1-c1ccccc1)OCC	0.9	0.7	1	5.8	14.6
Cc1nc(SCC(=O)NCC2CCCO2)c2oc3ccccc3c2n1 (stereo not given)	0.5	18.4	0.8	10.4	52.2*
COc1ccc(NC(=O)N(Cc2ccc(C)cc2)Cc2cccnc2)c(OC)c1	0	90.0*	0.1	-1.8	97.4*
SMILES	CYP2C19 act	CYP2C9 inh	CYP2C9 activ	EphB4 antag	CYP2C19 inhib
Cc1c(O)ccc(C(=O)CN2C(=O)c3ccccc3C2=O)c1O	0.2	23.3	0.8	6.1	81.4*
CN(C)c1ccc(CN(C)C2CCCCC2)cc1	0.1	0.3	1	-6.5	92.8*
CCOc1ccccc1CN1CCN(S(C)(=O)=O)CC1	0.7	-9.6	1.1	5.4	31.6
O=C(Nc1nnc(-c2ccccc2F)s1)C1CCCO1 (stereo not given)	.	.	.	2.3	.
COc1cc(NC(=O)c2ccccc2)cc(OC)c1	0.8	7.4	0.9	.	19.0
COc1ccccc1N1CCN(C(CNS(=O)(=O)c2ccc(C)cc2)c2cccnc2)CC1 (stereo not given)	0.4	18.2	0.8	3.1	57.9*
COC(=O)n1c(=O)oc2cc(S(=O)(=O)N3CCCCC3)ccc21	0.7	27.8	0.7	5.8	34.8
CC(=O)Nc1nc(C)c(-c2csc(Nc3ccc(O)cc3)n2)s1	0.9	76.0*	0.2	-5.7	5.5
